Tau fibril FP: tau fibrillization inhibition (FP); P10636; K18 P301L tau heparin fibrillization, Alexa594 FP, 6 h; Potency, µM (top dose mostly 57.7 µM), for the others: top-dose activity, negative = inhibition, most hits filed as inhibitors; hit rate 0.39% among 280,000; AID 1468; also: potency is read from the fitted curve at half-maximal effect; nearly all actives have a fitted effect of over 55% in size
Target sequence (P10636 561-689 P618L limits assumed): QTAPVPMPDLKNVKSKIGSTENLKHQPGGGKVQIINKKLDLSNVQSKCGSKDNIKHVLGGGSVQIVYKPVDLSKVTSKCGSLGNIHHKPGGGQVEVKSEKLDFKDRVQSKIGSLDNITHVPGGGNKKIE
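Human tau K18 […] P301L fragment, 15 uM unlabeled plus 0.24 uM Alexa 594-labeled tau (final), with compound and 20 uM heparin in 100 mM sodium acetate pH 7; 6 hr at 37 C, then Alexa 594 FP read.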
FBPA coupling cs: coupling enzyme interference in Giardia aldolase counter-screen; activity change, negative = inhibition, % at 58.2 µM, hits read low; coupling enzyme system counterscreen, AmpLite Red fluorescence; AID 2472; hit rate 0.67% among 290,000; in the data active = activity change below about -30%
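Counterscreen lacking aldolase: glyceraldehyde-3-phosphate coupling-enzyme reagent preincubated 10 min at RT with compound (at 57.5 uM final), then substrate/coupling system with AmpLite Red added; fluorescence read at 525/598 nm after 20 min RT.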
Sfp PPTase inh: inhibitors of Bacillus subtilis Sfp phosphopantetheinyl transferase. Q9F4F7. Biochemical Sfp PPTase activity, qHTS. Potency, µM, inactives show largest response in the series, negative = inhibition, usual class: inhibitors. hit rate 3.5% among 310,000. AID 1490;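 also: the enzyme is Sfp with the accession as filed and its product quenches rhodamine fluorescence; potency is read from the fitted curve at half-maximal effect; 0% = enzyme reaction without inhibitor and -100% = no enzyme wells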
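Fluorescence-quenching assay: 15 nM Sfp-PPTase preincubated 15 min at room temperature with compound, then 5 uM rhodamine-CoA and 12.5 uM BHQ-2-labelled YbbR peptide added. Fluorescence (ex 525/em 598 nm) read at start and after 30 min; difference gives rate.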
Tau fibril ThT: tau fibrillization inhibition (ThT binding). recombinant tau K18 P301L, heparin-induced fibrillization, ThT fluorescence. AID 1460. Potency, µM (series often up to 57.4 µM), without a hit: top-dose activity, negative = inhibition, most hits filed as inhibitors. hit rate 2.1% among 270,000; also: potency is read from the fitted curve at half-maximal effect; nearly all actives have a fitted effect of over 55% in size
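Heparin-induced fibrillization of the P301L-mutant K18 repeat-domain fragment of human tau was followed by ThT binding in quantitative high-throughput format.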
Tau fluor counter: counter-screen for tau fibril formation inhibitors; tau K18 P301L Alexa594 fluorescence, heparin fibrillization; Potency, µM (top dose mostly 57.7 µM), inactives show at the top dose activity change, negative = decrease; hit rate 0.93% among 280,000; AID 1463; also: potency is read from the fitted curve at half-maximal effect; nearly all actives have a fitted effect of over 55% in size
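Human tau K18 P301L (15 uM unlabeled, 0.24 uM Alexa 594-labeled) in 100 mM sodium acetate pH 7 with 20 uM heparin, 6 hr at 37 C. ThT 30 uM added, 1 hr ambient; Alexa 594 FP and total fluorescence read at 555/632 nm.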
An asterisk follows results filed as active; ? = inconclusive; . = no result given; [ ] = another dose, or the depositor's remark. A selection: hits, their analogues and other compounds. The true share with any hit is near 5.2%. Unless noted, calls follow the shape of the dose curve; as a rule, active = well fitted curve in the direction sought with a large enough effect; inconclusive = small, poorly fitted or top-dose-only effect, or another doubt; inactive = no such curve, though single readings can be large; an effect the other way counts as inactive or inconclusive. Unless noted, % is scaled to controls: 0 for no effect and ±100 for the full control effect.

SMILES	Tau fibril FP	FBPA coupling cs	Sfp PPTase inh	Tau fibril ThT	Tau fluor counter
Cc1ccc(C)c2[nH]c(=O)c(CN(CC3CCCO3)C(=S)NCc3ccco3)cc12 (centres undefined)	-6%	-3	-24%	.	-27%
CCN(CC)c1ccc(C(=O)NCc2ccc3c(c2)CCN3C(=O)c2ccc(F)cc2)cc1	13%	.	.	8%	-8%
COc1nc(/C=C/N(C)C)c([N+](=O)[O-])c(OC)n1	-6%	0	-10%	8.9µM*	?
O=C(Nc1nc2cc3c(cc2s1)OCCO3)c1ccc(N2C(=O)CCC2=O)cc1	-12%	3	14µM*	.	-20%
O=C(Nc1cccc(F)c1)c1ccc(-c2ccccc2)s1	?	.	.	6%	-19%
COc1cc(/C=C2\SC(=S)N(NC(=O)c3ccccc3OC)C2=O)ccc1O	.	1	175%	.	.
O=C(/C=C/c1ccco1)NCc1ccc(F)cc1	-8%	-2	40µM*	-10%	-11%
O=C(NC1CCCCCC1)C(=S)NCCc1ccccc1	-5%	-4	14µM*	-9%	-3%
c1ccc(-c2nc(-c3ccncc3)n[nH]2)nc1	-6%	2	14µM*	-13%	-15%
O=C(NCc1ccccn1)/C(=C/c1ccco1)NC(=O)c1ccccc1	15%	-1	79µM*	-14%	1%
CN(C)CCCN(C(=O)c1ccc2c(c1)OCCO2)c1nc2ccc(Cl)cc2s1	.	.	-6%	.	.
O=C(N/N=C/c1ccc(O)cc1)c1ccc(NC(=O)c2ccccc2Br)cc1	7%	2	21%	-29%	?
Cc1ccn2c(Nc3ccc4c(c3)OCO4)c(-c3ccc(O)cc3)nc2c1	3%	1	-5%	?	18µM*[quencher]
CCSc1ncc(/C=N/Nc2ccccc2)n1C	?	-1	-1%	4.5µM*	?
Brc1ccc2nc(-c3c[nH]c4ccccc34)cn2c1	7%	-14	-10%	10µM*	?
Cc1cc(C)c(NC(=O)CSc2n[nH]c(-c3ccccc3Cl)n2)c(C)c1	2%	.	.	-10%	-7%
CC(=O)N1CCc2c(sc3nc(SCC(N)=O)n(-c4ccc(F)c(Cl)c4)c(=O)c23)C1	-9%	.	.	9%	-5%
O=C(O)CSc1nnc2c(n1)[nH]c1ccccc12	6%	1	50µM*	-15%	4%
CCOC(=O)CCC(NC(=O)c1cncc(O)c1)C(=O)OCC (centres undefined)	-10%	-2	-22%	13%	5%
CCOc1ccc(Nc2ccc(N3C(=O)CCC3=O)cc2[N+](=O)[O-])cc1	-5%	3	9%	5µM*	?
COc1ccc(C(=O)/C=C/Nc2ccc([N+](=O)[O-])cc2C)c(OC)c1	?	1	4%	?	-28%
C=CC1=C(C(=O)O)N2C(=O)C(NC(=O)/C(=N\O)c3csc(N)n3)C2SC1 (centres undefined)	5%	-1	-21%	?	-3%
CC[C@H](C)[C@H](NC(=O)[C@H](Cc1ccc(O)cc1)NC(=O)CNC(=O)[C@@H]1CCCN1C(=O)[C@H](CC(=O)O)NC(=O)[C@@H](N)CS)C(=O)NCC(=O)N[C@@H](CO)C(=O)N[C@@H](CCCN=C(N)N)C(N)=O	.	-1	-2%	.	.
Cc1ccc(C(=O)NCCn2c(N)c(C#N)c3nc4ccccc4nc32)cc1	-3%	-1	4%	-5%	-14%
O=[N+]([O-])c1cccc(-c2csc(N/N=C/c3cccc(O)c3)n2)c1	-5%	1	50µM*	6.3µM*	7.9µM*[quencher]
SMILES	Tau fibril FP	FBPA coupling cs	Sfp PPTase inh	Tau fibril ThT	Tau fluor counter
Cc1cc(Sc2nc(N)ncc2[N+](=O)[O-])ncn1	3%	1	22µM*	?	?
Fc1ccccc1CSc1ccc(-c2ccco2)nn1	-1%	5	56µM*	-18%	-17%
CC[C@H](C)[C@H](NC(=O)[C@H](C)NC(=O)[C@H](Cc1cnc[nH]1)NC(=O)[C@@H]1CCCN1C(=O)CNC(=O)[C@H](CC(C)C)NC(=O)[C@H](CC(C)C)NC(=O)[C@H](Cc1ccc(O)cc1)NC(=O)CNC(=O)[C@H](C)NC(=O)[C@H](CO)NC(=O)[C@H](CC(N)=O)NC(=O)[C@H](CC(C)C)NC(=O)[C@@H](NC(=O)[C@H](Cc1c[nH]c2ccccc12)NC(=O)CN)[C@@H](C)O)C(=O)O	.	0	-11%	.	.
COc1cccc(-c2ccnc3c(-c4ccc(F)cc4)c(C)nn23)c1	?	.	.	?	-29%
Oc1ccc(N2CCN(C(c3cccs3)c3nnnn3CCc3ccccc3)CC2)cc1 (centres undefined)	0%	-7	50µM*	?	?
Cc1ccnc(NC(=O)c2cccc([N+](=O)[O-])c2C)c1	5%	-1	12%	-2%	-1%
COc1ccc(CN2CCN(Cc3ccc(Br)cc3)CC2)c(OC)c1OC	.	-4	79µM*	.	.
COC(=O)c1c(O)c2ccccc2[nH]c1=O	1%	-4	-6%	-11%	-6%
Cc1c(CCOC(=O)C23CC4(C)CC(C)(CC(C)(C4)C2)C3)sc[n+]1CC(=O)c1ccccc1	1%	0	?	?	-22%
Cc1ccc(N=Nc2c(N)[nH]n3c(=O)cc(C)nc23)cc1	?	-2	1%	4µM*	-20%
COc1ccccc1/C=N/Nc1cc(N(C)C)nc(N(C)C)n1	9%	-31*	-8%	?	?
Cc1cccc(NC(=O)Cn2c(O)c(N=NC(N)=S)c3ccccc32)c1	-6%	8	40µM*	?	?
NS(=O)(=O)c1cc(C(=O)N=Nc2c(O)[nH]c3ccccc23)ccc1Cl	1%	-1	-3%	14µM*	-30%
COc1cccc(-n2ccn(CC(=O)c3ccc(F)cc3)c(=O)c2=O)c1	-12%	.	.	-5%	-8%
COc1cccc(-c2nc(SCC(=O)NC3CCCC3)c(-c3ccc(F)cc3)[nH]2)c1	10%	.	.	?	13µM*[quencher]
Cc1c(C(=O)OC2CCCC2)[nH]c2c1C(=O)CC(c1ccco1)C2 (centres undefined)	-6%	0	-14%	?	-9%
CCc1ccc(NCc2cc3cc4c(cc3n(CC(=O)Nc3ccccc3Cl)c2=O)OCO4)cc1	?	.	.	-9%	?
O=C(O)CC(Sc1n[nH]c(=S)s1)C(=O)O (centres undefined)	-1%	-1	16µM*	-16%	-9%
Cc1ccc(-c2nc3ccccc3c(=O)n2NC(=S)N(C)C)cc1	-9%	1	22µM*	3%	12%
O=[N+]([O-])c1cc(-c2ccc(C(=S)N3CCOCC3)o2)ccc1Cl	?	-32*	-95%	14µM*	?
Cc1cccc(NC(c2cccc(Cl)c2)c2ccc3cccnc3c2O)n1 (centres undefined)	6%	.	.	?	?
Nc1c(C(=O)c2ccccc2)sc2nsc(SCCN3CCCC3)c12	-14%	2	-23%	16µM*	?
COc1ccc(OC)c(C(=O)c2c(C)oc3cc([N+](=O)[O-])c(O)c([N+](=O)[O-])c23)c1	-6%	-18	56µM*	13µM*	-25%
CCc1nnc(NC(=O)CSc2nc3c(cc2C#N)CCCC3)s1	1%	2	11%	3.2µM*	-19%
CCOC(=O)c1ccc2c(c1)n(CC)c(/C=C/N(C)c1ccccc1)[n+]2CC	-1%	-1	14%	-6%	10%
CC(C)COC(=O)c1cccc2c1-c1ccccc1/C2=N\O	28µM*	1	-7%	-5%	-29%
